Source: PubChem BioAssay (National Center for Advancing Translational Sciences (NCATS))
G9a block: G9a (human) methyltransferase inhibition; G9a H3K9 monomethylation, AlphaScreen, 2 h; AID 504332; actives 8.8% (n = 350,000); Potency, µM (top dose mostly 102 µM), actives largely listed as inhibitors; note: nearly all actives have a fitted effect of over 75% in size
Target sequence (Q96KQ7 913-1193 limits assumed): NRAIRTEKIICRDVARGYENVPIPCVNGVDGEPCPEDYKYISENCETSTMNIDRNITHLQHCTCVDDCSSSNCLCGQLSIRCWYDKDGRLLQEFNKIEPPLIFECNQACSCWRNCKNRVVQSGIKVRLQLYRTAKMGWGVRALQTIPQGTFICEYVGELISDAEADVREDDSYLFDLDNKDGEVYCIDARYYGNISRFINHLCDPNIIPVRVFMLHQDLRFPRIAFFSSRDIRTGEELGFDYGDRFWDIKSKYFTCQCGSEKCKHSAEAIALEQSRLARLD
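AlphaScreen read-out: biotin-H3K9 peptide (500 nM) methylation by 20 nM enzyme with 20 uM SAM, 2 h at room temperature after 15 min compound preincubation; anti-monomethyl H3K9 antibody plus donor/acceptor beads, 10 min dark.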
JMJD2A Tudor inh: blocks the human JMJD2A Tudor domain. actives 4.4% (n = 390,000). O75164. AlphaScreen JMJD2A-Tudor / H3K4me3 peptide binding. AID 504339. Potency, µM (titrated, usually from 114 µM), most hits filed as inhibitors; note: nearly all actives have a fitted effect of over 50% in size
L3MBTL1 block: blocks human L3MBTL1 | Q9Y468 | AlphaScreen L3MBTL1–H3K9me1 peptide binding | Potency, µM (top dose mostly 57.1 µM), most hits filed as inhibitors | actives 0.66% (n = 230,000) | AID 485360; note: nearly all actives have a fitted effect of over 60% in size
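Read-out is AlphaScreen signal from streptavidin donor and nickel chelate acceptor beads (10 ug/mL final each) bridging L3MBTL1 (50 nM) and biotinylated K9-monomethylated H3(1-15) peptide (75 nM), after 30 min compound exposure at room temperature.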
BAZ2B block: inhibitors of human BAZ2B bromodomain; actives 4.4% (n = 360,000); Potency, µM (doses to about 114 µM), usual class: inhibitors; AlphaScreen BAZ2B-H3K14Ac peptide displacement; note: nearly all actives have a fitted effect of over 60% in size
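In this displacement format the biotinylated H3(5-23) peptide acetylated at Lys14 serves as ligand at 50 nM, with BAZ2B at 50 nM in PBS pH 7.4 containing 0.01% Tween-20. Donor and acceptor beads are 10 ug/mL final.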
HP1b chromo inh: blocks HP1-beta chromodomain binding to methylated histone tails; P83916; AlphaScreen HP1-beta / biotin-H3K9me3 peptide binding; Potency, µM (highest dose often 114 µM), usual class: inhibitors; actives 0.56% (n = 390,000); note: nearly all actives have a fitted effect of over 70% in size
Target sequence (P83916 whole entry, looked up): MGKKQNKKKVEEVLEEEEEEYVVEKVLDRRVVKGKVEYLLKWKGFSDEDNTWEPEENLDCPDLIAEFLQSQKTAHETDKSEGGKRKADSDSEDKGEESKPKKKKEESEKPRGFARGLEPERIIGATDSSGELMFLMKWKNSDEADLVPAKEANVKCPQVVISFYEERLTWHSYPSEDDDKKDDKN
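Compound inhibition of the preformed complex between 50 nM HP1-beta and 50 nM biotinylated H3K9me3 peptide was read by AlphaScreen. Buffer was PBS pH 7.4 with 0.01% Tween-20. Incubations ran 30 min at room temperature, with 10 ug/mL donor/acceptor beads.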
Each line names hits and unclear results; the compound was inactive in the other large screens; ! = not confirmed by another sample. Hits are enriched below; roughly 11% of the tested compounds scored in any of these assays. Calls come from the whole dose curve; as a rule, active = well fitted inhibition curve with a large enough effect; inconclusive = small, poorly fitted or top-dose-only effect; inactive = no such curve, though single readings can be large or run the other way.

Cn1c(=O)c(=O)n(C)c2cc(NS(=O)(=O)c3ccc(Br)cc3)c(Cl)cc21	none (no result: L3MBTL1 block)
COc1cccc(C(=O)CSc2nccn2C)c1	G9a block 50.1µM
CCOc1cc(/C=N/Nc2cc(C)nc(-n3nc(C)cc3C)n2)ccc1O	G9a block 44.7µM, JMJD2A Tudor inh inconclusive, L3MBTL1 block inconclusive, BAZ2B block inconclusive
COc1ccc(CNC(=O)CSc2nnc(-c3ccc(NC(C)=O)cc3)n2C)cc1	none (no result: L3MBTL1 block)
S=c1[nH]nc(CN2CCCCC2)n1-c1ccc(Cl)cc1	G9a block 18µM (no result: L3MBTL1 block)
COc1ccc(-c2nc3sc(CCNC(=O)c4ccc(C(C)(C)C)cc4)c(C)n3n2)cc1	none (no result: L3MBTL1 block)
COc1cccc(C2Nc3c(F)cc(Br)cc3C3C=CCC32)c1OC (stereo unspecified)	none
Cc1[nH]c2ccccc2c1/C=N/Nc1ccccc1[N+](=O)[O-]	G9a block 7.9µM, JMJD2A Tudor inh 22µM, L3MBTL1 block 18µM, BAZ2B block 5.6µM, HP1b chromo inh 40µM
Cc1nc([N+](=O)[O-])c(Br)n1CC(=O)c1ccc(Cl)cc1	G9a block 50µM (no result: L3MBTL1 block)
CCOc1ccccc1NC(=O)CN1C(=O)CC(c2ccco2)Sc2ccccc21 (stereo unspecified)	JMJD2A Tudor inh inconclusive, BAZ2B block inconclusive (no result: L3MBTL1 block)
Clc1ccc(Cn2c3c(c4ccccc42)CCc2cc4ccccc4nc2-3)cc1	none (no result: G9a block, L3MBTL1 block, BAZ2B block)
CCc1cccc(CC)c1NC(=S)/C(=C(\[O-])c1ccc(Cl)s1)[n+]1ccccc1	G9a block 45µM, JMJD2A Tudor inh inconclusive, BAZ2B block inconclusive
CS(=O)(=O)N1CCC2(CC1)CN(Cc1nccs1)C2	none (no result: JMJD2A Tudor inh, L3MBTL1 block, BAZ2B block, HP1b chromo inh)
COc1ccc(C2=NN(C(=O)CSc3nc4ncc(Cl)cc4[nH]3)C(c3ccco3)C2)cc1 (stereo unspecified)	G9a block 56.2µM
Cc1cc(Nc2cccc(Br)c2)n2c(nc3ccccc32)c1C#N	G9a block inconclusive, BAZ2B block inconclusive (no result: L3MBTL1 block)
COc1ccc(/C=N/n2c(-c3ccc(C)cc3)n[nH]c2=S)cc1OC	G9a block 0.398µM, JMJD2A Tudor inh 7.94µM
CCc1ccccc1NC(=O)C1CCCN(S(=O)(=O)c2ccc3[nH]c(=O)ccc3c2)C1 (stereo unspecified)	BAZ2B block inconclusive (no result: L3MBTL1 block)
CCc1cccc(OCC(=O)Nc2cc(Cl)ccc2-n2cncn2)c1	none
Cc1ccc(C)c(Nc2nc(-c3ccccc3)c3cc(Br)ccc3n2)c1	none (no result: L3MBTL1 block)
O=C(N[C@@H](Cc1ccccc1)c1nc2ccccc2[nH]1)c1cc([N+](=O)[O-])ccc1Cl	G9a block 10µM
CC(Oc1ccccc1F)C(=O)NCC1(N2CCOCC2)CCCCC1 (stereo unspecified)	none (no result: L3MBTL1 block)
CCCNS(=O)(=O)c1ccc(CCC(=O)N2CCN(CC)CC2)cc1	G9a block inconclusive (no result: L3MBTL1 block)
CCN(CC)c1ccc(CN(C(=O)c2ccco2)C2CCS(=O)(=O)C2)cc1 (stereo unspecified)	G9a block 45µM
COc1ccc(Cl)cc1NC(=O)CSc1sc2c(O)cc(=O)[nH]c2c1C#N	G9a block inconclusive (no result: L3MBTL1 block)
O=C(O)c1ccc(NC2=C(Cl)C(=O)c3ccccc3C2=O)cc1	G9a block inconclusive, JMJD2A Tudor inh inconclusive, L3MBTL1 block inconclusive, BAZ2B block 50.1µM
O=C(Nc1c(C(=O)O)[nH]c2ccc(F)cc12)c1cccc(C(F)(F)F)c1	G9a block inconclusive, JMJD2A Tudor inh 79.4µM, HP1b chromo inh inconclusive
O=C(CNc1ccc(F)cc1)N/N=C/c1c(O)ccc2ccccc12	none (no result: L3MBTL1 block)
CCOC(=O)c1ccc(NC(=O)c2c(NCc3cccc(OC)c3OC)sc3c2CCC3)cc1	G9a block 14µM (no result: L3MBTL1 block)
COc1ccc(C2c3ccccc3Oc3ncn(CCN4CCOCC4)c(=N)c32)cc1OC (stereo unspecified)	none (no result: G9a block, L3MBTL1 block, BAZ2B block, HP1b chromo inh)
CCC(C)OC(=O)c1[nH]c2c(c1C)C(=O)CC(c1ccc(N(C)C)cc1)C2 (stereo unspecified)	G9a block 14µM, JMJD2A Tudor inh inconclusive, BAZ2B block inconclusive
Cc1ccc(NS(=O)(=O)c2ccc3c(c2)n(C)c(=O)n3C)cc1	none (no result: L3MBTL1 block)
[N-]=[N+]=CC(=O)CCCN1C(=O)c2ccccc2C1=O	none
O=C(CSc1nc2ccc(Cl)cc2[nH]1)NCCc1ccccc1	G9a block 79.4µM
O=C(c1ccco1)N(Cc1ccc(Cl)cc1)C1CCS(=O)(=O)C1 (stereo unspecified)	none (no result: G9a block, L3MBTL1 block)
CN1CCc2c(sc(NC(=O)c3cc(Cl)sc3Cl)c2C(N)=O)C1	none (no result: G9a block)
CCC(=O)NCc1ccc2[nH]c(C)cc2c1	G9a block 35µM
Cn1c(C(=O)N2CCN(Cc3ccccc3)CC2)cc2c(=O)n(C)c3ccccc3c21	G9a block 45µM, JMJD2A Tudor inh inconclusive (no result: L3MBTL1 block)
Cc1c(C(=O)Nc2ccc(-c3nc4cc(Cl)ccc4o3)cc2)oc2ccccc12	none (no result: L3MBTL1 block)
CCC1CCCCN1CCCNC(=O)CN1C(=O)c2cccnc2Oc2ccc(Cl)cc21 (stereo unspecified)	none (no result: L3MBTL1 block)
Cc1ccc(Nc2c(-c3c[nH]c4ccccc34)nc3ccccn23)cc1	G9a block 28µM, JMJD2A Tudor inh 22µM, BAZ2B block 18µM, HP1b chromo inh inconclusive (no result: L3MBTL1 block)
CN(C)S(=O)(=O)c1cccc(NC(=S)NC23CC4CC(CC(C4)C2)C3)c1	none (no result: L3MBTL1 block)
Cc1cccc(N2CCN(C(=S)Nc3ccc4nc5n(c(=O)c4c3)CCCCC5)CC2)c1C	none
Cc1ccoc1C(=O)NCCNc1ccc(Cl)cc1[N+](=O)[O-]	G9a block 17.8µM, JMJD2A Tudor inh inconclusive, BAZ2B block 44.7µM, HP1b chromo inh inconclusive
Cc1ccc(-c2ccc(/C=C3\SC(N4CCOCC4)=NC3=O)o2)cc1	G9a block 31.6µM (no result: L3MBTL1 block, BAZ2B block)
CCc1c(C)sc(NC(=O)c2cc(C)no2)c1C#N	G9a block 13µM, BAZ2B block inconclusive (no result: L3MBTL1 block)
O=Cc1ccc(-c2nc3ccccc3s2)o1	none
COc1cc(/C=N/N(C)c2ccccc2)ccc1O	G9a block 14µM, JMJD2A Tudor inh 56µM, BAZ2B block 45µM, HP1b chromo inh inconclusive (no result: L3MBTL1 block)
COc1ccc(N2CCN(C(=O)CN(C)S(=O)(=O)c3cccs3)CC2)cc1	G9a block 50µM! (no result: L3MBTL1 block)
Cc1ccc(NC2(c3ccccc3)C(=O)c3ccccc3C2=O)cc1F	G9a block 13µM, JMJD2A Tudor inh inconclusive, BAZ2B block inconclusive (no result: L3MBTL1 block)
COc1ccc(NC(=O)CN2C(=O)CSc3ccc(S(=O)(=O)N(C)C)cc32)cc1OC	none (no result: L3MBTL1 block)
COCc1c(C(=O)NCc2ccccc2CN2CCCC2)oc2ccccc12	none
Cc1ccc(OCC(=O)Nc2ccc([N+](=O)[O-])cc2)cc1	none
